# Out of some 390,000 compounds screened, about 17,000 (4.4%) were called active. Where a call stands in place of a potency, no number is given. Another 8% or so got no clear call; they are omitted. Calls follow the shape of the dose curve; as a rule, active = well fitted inhibition curve with a large enough effect; inconclusive = small, poorly fitted or top-dose-only effect; inactive = no such curve, though single readings can be large or run the other way. The sample as a whole holds a higher share of actives than the screen did.
# Target: Lysine-specific demethylase 4A (Homo sapiens) (UniProt O75164)
# Test: qHTS Assay for Inhibitors of JMJD2A-Tudor Domain; also: nearly all actives have a fitted effect of over 50% in size
# Details: AlphaScreen JMJD2A-Tudor / H3K4me3 peptide binding; series mostly up to 114 µM
# Potency is read from the fitted curve at half-maximal effect.
# Lysine-specific demethylase 4A (Homo sapiens), sequence (O75164 whole entry, looked up, the tested form may be a part): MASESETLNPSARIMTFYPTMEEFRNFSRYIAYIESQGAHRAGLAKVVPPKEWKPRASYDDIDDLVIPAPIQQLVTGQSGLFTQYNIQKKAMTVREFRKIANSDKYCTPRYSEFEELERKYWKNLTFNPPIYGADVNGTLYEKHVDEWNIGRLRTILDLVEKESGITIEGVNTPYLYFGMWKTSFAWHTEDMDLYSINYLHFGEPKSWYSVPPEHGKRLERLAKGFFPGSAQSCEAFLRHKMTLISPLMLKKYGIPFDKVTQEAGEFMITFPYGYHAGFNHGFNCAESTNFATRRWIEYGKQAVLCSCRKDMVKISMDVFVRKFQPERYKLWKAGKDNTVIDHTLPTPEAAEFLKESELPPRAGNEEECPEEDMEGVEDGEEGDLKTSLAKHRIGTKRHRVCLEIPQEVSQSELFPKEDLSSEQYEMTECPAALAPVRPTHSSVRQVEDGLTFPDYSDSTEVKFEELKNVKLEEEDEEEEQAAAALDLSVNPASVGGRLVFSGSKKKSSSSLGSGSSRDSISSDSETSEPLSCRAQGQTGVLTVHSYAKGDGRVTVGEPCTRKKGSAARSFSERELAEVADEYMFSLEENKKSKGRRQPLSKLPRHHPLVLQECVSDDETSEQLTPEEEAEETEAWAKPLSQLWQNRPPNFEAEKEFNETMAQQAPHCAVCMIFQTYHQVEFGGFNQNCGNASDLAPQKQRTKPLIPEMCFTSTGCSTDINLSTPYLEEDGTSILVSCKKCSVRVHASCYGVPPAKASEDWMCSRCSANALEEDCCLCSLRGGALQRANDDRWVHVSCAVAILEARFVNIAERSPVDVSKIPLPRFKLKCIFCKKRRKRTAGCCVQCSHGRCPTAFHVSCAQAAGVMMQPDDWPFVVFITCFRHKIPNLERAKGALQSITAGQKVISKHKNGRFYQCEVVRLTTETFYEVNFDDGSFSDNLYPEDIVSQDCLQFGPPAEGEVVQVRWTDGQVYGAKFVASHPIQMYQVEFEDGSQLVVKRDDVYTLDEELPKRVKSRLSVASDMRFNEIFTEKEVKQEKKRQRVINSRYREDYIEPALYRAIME
row,SMILES,Potency
1,CCOc1cccc(/C=N/NC(=S)NCCN2CCOCC2)c1O,56.2 µM (active)
2,CCOc1cc2[nH]c(=S)n(CCN3CCCCC3C)c(=O)c2cc1OCC (configuration not stated),inactive
3,Cc1cc(C)c2oc(C(=O)Nc3ccc(S(=O)(=O)N4CCCCCC4)cc3)cc(=O)c2c1,inactive
4,COc1cccc(N2CCN(c3ccc4nnc(CCC(=O)N5CCN(C)CC5)n4n3)CC2)c1,inactive
5,Cc1cc(C)n2nc(SCC(N)=O)nc2n1,inactive
6,COc1cccc(NC(=O)C(=O)NCC(c2ccc3c(c2)OCO3)N2CCN(C)CC2)c1 (configuration not stated),inactive
7,COc1cccc(-c2nc(S(=O)(=O)c3ccc(C)cc3)c(NCc3ccccc3)o2)c1,inactive
8,O=C(c1ccc(CS(=O)(=O)c2ccccc2)o1)N1CCN(c2ccccc2)CC1,56.2 µM (active)
9,CCN(CC)c1ccc(NC(=O)CN2CCN(CC(=O)Nc3ccc(Cl)cc3)CC2)cc1,44.7 µM (active)
10,CNc1nc(=O)n(C2CCCO2)cc1C (configuration not stated),inactive
11,O=C(CSc1cn(CC(=O)N2CCOCC2)c2ccccc12)Nc1ccccc1,inactive
12,COc1ccc(NC(=O)CN(C)C(=O)c2cc(-c3ccc(C)o3)nc3ccccc23)cc1,89.1 µM (active)
13,O=C(Nc1ccc(Oc2ccccc2)cc1)C1CCN(S(=O)(=O)c2ccc(Cl)cc2)CC1,inactive
14,NC(=O)C1CCN(C2OC(=O)c3ccccc32)CC1 (configuration not stated),inactive
15,O=C(CC1C(=O)N(c2ccccc2)C(=O)N1CCc1cccs1)Nc1ccc(F)cc1 (configuration not stated),inactive
16,Cc1ccccc1N/N=C/c1ccc(N2CCOCC2)cc1,50.1 µM (active)
17,CCN1C(=O)[C@@H]2[C@@H](c3ccc(-c4ccc(OC)cc4)c(OC)c3)N3CCC[C@@]3(C(=O)OC)[C@@H]2C1=O,inactive
18,COc1cc(OC)c2ccc(=O)oc2c1C(CCN1CCN(c2ccccc2)CC1)c1ccc2c(c1)OCO2 (configuration not stated),17.8 µM (active)
19,COCCNC(=O)c1ccc2c(c1)N=C(C)c1cc(C)ccc1S2,inactive
20,Cc1cccc(NC(=O)c2cccc(S(=O)(=O)N3CCCC3)c2)n1,inactive
21,CCOc1ccc(CCNC(=O)c2cc3c(=O)n(C)c4ccccc4c3n2C)cc1,inactive
22,CCn1c(SCC(=O)c2ccc(Cl)s2)nnc1-c1cccs1,inactive
23,COC(=O)C(C)Oc1ccc2c(c1)O/C(=C\c1cccc(Br)c1)C2=O (configuration not stated),inactive

row,SMILES,Potency
1,COCCNC(=O)c1ccc2c(c1)N(Cc1cccc(Cl)c1)C(=O)c1ccccc1S2(=O)=O,inactive
2,O=C(COc1ccccc1)OCc1cc(=O)n2nc(-c3cccs3)sc2n1,inactive
3,O=C(O)/C=C/C(=O)NNc1ccc([N+](=O)[O-])cc1,31.6 µM (active)
4,CC(OC(=O)CN1C(=O)COc2ccccc21)C(=O)NCc1ccc(F)cc1 (configuration not stated),inactive
5,Cc1ccc2nc(COc3cccc(NC(=O)c4ccccc4Cl)c3)cc(=O)n2c1,inactive
6,Cn1ccc2cc(S(=O)(=O)N3CCCC(C(=O)NCc4ccccc4F)C3)ccc21 (configuration not stated),inactive
7,COc1ccc(C(=O)COC(=O)CCCC(=O)Nc2cc(C(F)(F)F)ccc2Cl)cc1,inactive
8,CCN1CCN(C(C(=O)NC2CCCC2)c2cc3c(cc2[N+](=O)[O-])OCO3)CC1 (configuration not stated),inactive
9,COc1ccccc1-c1nc(C(F)(F)F)c(OC)o1,inactive
10,CCc1nc2onc(C)c2c(=O)n1CC(=O)O,inactive
11,CCc1ccccc1NC(=O)Cc1ccc(NC(=O)N2CCCCc3ccccc32)cc1,inactive
12,COc1ccc(Nc2ccc3ccccc3c2)cc1,56.2 µM (active)
13,O=C(N/N=C/c1ccccn1)C12CC3CC(CC(C3)C1)C2,inactive
14,Cc1cccn2c(=O)c3cc(C(=O)NC(C)c4ccccc4)c(=N)n(CCCO)c3nc12 (configuration not stated),inactive
15,O=C(c1cc2c(s1)CCC2)N1CCN(c2ccccc2)CC1,20 µM (active)
16,CN(C(=O)CSc1nc2ccc(NC(=O)COc3ccccc3)cc2s1)c1ccccc1,inactive
17,COCCCNC(=O)c1c(NC(=O)c2cc(=O)c3cc(C)c(C)cc3o2)sc2c1CCCC2,inactive
18,Cn1c(COc2ccccc2C(C)(C)C)nc2ccccc21,inactive
19,COC(=O)c1ccccc1S(=O)(=O)Nc1ccc(OC)cc1,inactive
20,CCN(CC)C(=O)CSc1nc2cc3c(cc2c(=O)n1CCCC(=O)NCc1ccc2c(c1)OCO2)OCO3,inactive
21,COc1ccc(CNC(=O)COCc2cc(-c3cccs3)on2)cc1OC,inactive
22,COc1ccc(/C(O)=C2\C(=O)C(=O)N(Cc3ccco3)C2c2ccc(OC)cc2OC)cc1 (configuration not stated),20 µM (active)
23,CN1CCN(c2oc(-c3ccc(COc4ccc(Cl)cc4)o3)nc2C#N)CC1,39.8 µM (active)

row,SMILES,Potency
1,CCc1ccccc1OCCSc1nc(-c2cccs2)nc2cc(=O)[nH]n12,inactive
2,O=C(Nc1cccc(-c2nnc(-c3ccccc3)o2)c1)C1CCCO1 (configuration not stated),inactive
3,CCc1ccc2c(c1)C1(NN=C(c3ccccc3)S1)C(=O)N2 (configuration not stated),56.2 µM (active)
4,CCOC(=O)c1c(NC(=O)CSc2nccc(=O)[nH]2)sc(C)c1C,inactive
5,Cc1ccc(N=Nc2c(C)[nH]n(-c3ccccc3)c2=O)cc1,6.31 µM (active)
6,CCn1c(C(C)NC(=O)c2ccc(C)cc2)n[nH]c1=S (configuration not stated),6.31 µM (active)
7,CCCCN(CC)CCCNC(=O)c1nn(C)c2c1CS(=O)(=O)c1ccccc1-2,inactive
8,O=C(COC(=O)CSc1ccccc1)Nc1ccc(F)cc1F,inactive
9,O=C(NCC(c1cccnc1)N1CCc2ccccc21)c1cccc(C(F)(F)F)c1 (configuration not stated),inactive
10,CCN(C(=O)Cc1nc(N)n[nH]1)C1(C(=O)Nc2ccccc2)CCCCC1,100 µM (active)
11,COc1ccc(CC(=O)Nc2ccc(-c3nc4ccccc4s3)c(C)c2)cc1,inactive
12,CCOC(=O)c1[nH]c(C)c(CCC(=O)N2CCN(c3ccccc3)CC2)c1C,inactive
13,O=C(NCCCO)C(=O)Nc1c2c(nn1-c1ccc(F)cc1)CSC2,inactive
14,COc1ccc(NC(=O)CN(C)C(=O)c2ccc(NC3CC3)c([N+](=O)[O-])c2)cc1,inactive
15,COc1ccc(CCNC(=O)c2ccc(-n3c(C)cc4c3CCCC4)cc2)cc1OC,inactive
16,Cc1ccc(NC(=O)CN2c3ccccc3S(=O)(=O)c3ccccc32)cc1F,inactive
17,COc1ccc(-c2cc(C(=O)NCc3cc(OC)c(OC)c(OC)c3)[nH]n2)cc1,inactive
18,CCCN1C(=O)C(O)(CC(=O)c2ccc(CC)cc2)c2cc(Br)ccc21 (configuration not stated),inactive
19,CCN1CCN(CCNC(=O)c2ccc(/C=C3/Sc4ccccc4N(Cc4cccc(C)c4)C3=O)cc2)CC1,50.1 µM (active)
20,Oc1ccc(CN2CCN(c3ncccn3)CC2)cc1,50.1 µM (active)
21,Cc1cc2c(cc3c(SCc4nc(-c5ccccc5)oc4C)nnc(C)n32)o1,inactive
22,CCOC(=O)c1ccc(NC(=O)Cn2cc(S(=O)(=O)Cc3ccccc3F)c3ccccc32)cc1,inactive
23,Cc1ccc(C)c(OCC(=O)Nc2sc3c(c2C#N)CCCC3)c1C,inactive

row,SMILES,Potency
1,COc1cc(C#Cc2ccc3cc(CCCO)oc(=O)c3c2)cc(OC)c1,inactive
2,C[C@@H]1O[C@@H](OC[C@H]2O[C@@H](Oc3c(-c4ccc(O)cc4)oc4cc(O)cc(O)c4c3=O)[C@H](O)[C@@H](O)[C@@H]2O)[C@H](O)[C@H](O)[C@H]1O,inactive
3,COc1ccc(N2CCN(C(CNS(=O)(=O)c3ccc(C)cc3)c3ccccc3)CC2)cc1 (configuration not stated),20 µM (active)
4,CC1=C(C(=O)N2CCN(c3cccc(C(F)(F)F)c3)CC2)C2(CCCCC2)OC1=O,inactive
5,CCOc1ccccc1N1CCN(C(=O)c2ccc3[nH]c(C)c(C)c3c2)CC1,56.2 µM (active)
6,COc1ccc(CNC(=O)c2cc3c(-c4ccccc4F)nn(C)c3s2)c(OC)c1,inactive
7,COc1ccccc1-n1c(-c2ccc(C)cc2)cn2c3c(=O)n(C)c(=O)n(C)c3nc12,inactive
8,Cc1c(C(=O)NCc2ccccc2Br)oc2ccc3c(c12)C(=O)CC(C)(C)O3,inactive
9,CC(C)N1CCc2c(sc(NC(=O)Cc3ccccc3)c2C#N)C1,inactive
10,CC(C)(C)OC(=O)N1CCC(c2c(C(=O)N3CCc4ccccc4C3)cnn2-c2ccc(F)cc2)CC1,inactive
11,Cc1nn(-c2ccccc2)c(Cl)c1/C=N/NC(=O)c1nn(C)cc1[N+](=O)[O-],inactive
12,CCOC(=O)C1CCCN(C(=O)Cn2ncc3c(=O)oc4ccc(C)cc4c32)C1 (configuration not stated),inactive
13,O=C(Nc1cccc(Cl)c1N1CCOCC1)c1ccc2c(c1)OCCO2,inactive
14,CCOC(=O)C1=C(CN2CCCCCC2)NC(=O)NC1c1cccc([N+](=O)[O-])c1 (configuration not stated),inactive
15,COc1ccc(NC(=O)CSc2nc3ccccc3n2CC(=O)N2CCCCC2C)cc1 (configuration not stated),inactive
16,COc1ccccc1Nc1nc(N)nc(CSC(=S)N2CCOCC2)n1,inactive
17,Cc1cc(-c2n[nH]c(=S)n2/N=C/c2ccco2)n[nH]1,3.98 µM (active)
18,CCOC(=O)C1CCN(S(=O)(=O)c2cc(F)ccc2OC)CC1,inactive
19,COc1ccc(N2CCN(S(=O)(=O)c3ccc(-c4coc(C)n4)cc3)CC2)cc1,inactive
20,Cc1ccc(Nc2ccccc2N)cc1,44.7 µM (active)
21,COc1ccc(C(=O)CCc2ccccc2O)c(OC)c1,inactive
22,COCCNC(=O)CSc1nc(-c2ccccc2)[nH]c1-c1ccc(C)cc1,inactive
23,CCCn1ccc2c(OCC(=O)NCc3ccc(F)cc3)cccc2c1=O,inactive

# Reference: PubChem BioAssay AID504339 (National Center for Advancing Translational Sciences (NCATS), 2011)
